Bioassay records deposited in PubChem by several laboratories.
Compounds with a hit are over-represented: about 1.6% of the library has one in this group of screens.
eIF4E-4G inh – inhibitors of eIF4E and eIF4G interaction in translation initiation. inhibition, % at 21.7 µM. P63073+Q04637. AID 782. TR-FRET eIF4E-eIF4GI(517-606) binding, 2 h. 220,000 tested, 0.37% active;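 active = inhibition above about 30%, limit read from the data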;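 note: 0% = full FRET control wells and 100% = background wells lacking eIF4GI fragment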
MLLE-PAM2 inh – blocks PAM2 peptide binding to the PABP1 MLLE domain; P11940; 360,000 tested, 0.36% active; inhibition, % at 20 µM; GST-MLLE / FITC-PAM2 fluorescence polarization; in the data active = inhibition above about 35%, passing the limit was not always enough;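 note: plate controls were DMSO wells with GST-MLLE for no effect and wells lacking GST-MLLE protein for full effect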
PERK inhibitor – inhibitors of human PERK kinase | 220,000 tested, 0.17% active | CHO PERK-DD fusion, SEAP luminescence translation reporter | inhibition, % at 5.6 µM | Q9NZJ5;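 active = inhibition above the mean inhibition of all tested compounds plus 3 SD, set separately per screening campaign, cut at about 2.9% in these data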;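 note: PERK kinase domain activated by AP20187 dimerizer at 100 nM; 0% = DMSO with dimerizer and 100% = rapamycin at 8.4 µM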
PABP FP inh – PABP-poly(A) binding inhibition; 290,000 tested, 1% active; PABP-poly(A) RNA binding, fluorescence polarization; inhibition, % at 35 µM;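 note: calls also rest on retests at 20 µM and on dose response follow-up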
eIF4H inh – inhibitors of RNA binding by human eIF4H | Q15056 | eIF4H fluorescence polarization binding assay | inhibition, % at 35 µM | 290,000 tested, 0.94% active;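 note: calls also rest on retests at 20 µM and on dose response follow-up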
Starred values were filed as active, the others as inactive; [ ] = another dose, or the depositor's remark. Unless noted, the rule behind the calls is not given here.

How did O=C(NC(=S)Nc1ccc(S(=O)(=O)N2CCCC2)cc1)c1cccs1 do in these assays?
eIF4E-4G inh: -1; MLLE-PAM2 inh: 47*; PERK inhibitor: -1; PABP FP inh: 2; eIF4H inh: 6

What do the screens show for `O=S(=O)(Cc1cc(N2CCOCC2)nc(-c2ccccn2)n1)c1ccccc1`?
eIF4E-4G inh: -4; MLLE-PAM2 inh: -9; PERK inhibitor: 0; PABP FP inh: 13; eIF4H inh: -2

Results for O=C(CSc1ncccn1)NC(=O)NCc1ccco1 ?
eIF4E-4G inh: -3; MLLE-PAM2 inh: -109; PERK inhibitor: 1; PABP FP inh: -1; eIF4H inh: 34

What do the screens show for `CSc1nc(NCCN(C)C)c2sc3nc(-c4ccco4)c4c(c3c2n1)CCC4`?
MLLE-PAM2 inh: -12

How did O=C(O)c1ccccc1Nc1ccccc1C(=O)O do in these assays?
eIF4E-4G inh: 7; MLLE-PAM2 inh: 2; PERK inhibitor: 0; PABP FP inh: -2; eIF4H inh: 7

What do the screens show for `Cc1[nH]n(-c2ncc(-c3ccc(Cl)cc3)s2)c(=O)c1C(c1ccc(Cl)cc1)C(C#N)C#N` (stereo not drawn)?
eIF4E-4G inh: 3; MLLE-PAM2 inh: 5; PERK inhibitor: 1; PABP FP inh: 5.9*; eIF4H inh: 86

Results for Cc1ccc(NC(=O)C2=C(O)c3sccc3N(C)S2(=O)=O)cc1 ?
eIF4E-4G inh: 12; MLLE-PAM2 inh: -6; PERK inhibitor: 0; PABP FP inh: 2; eIF4H inh: -14

Results for CCc1ccc(N2CSC3=C(C#N)C(c4cccs4)CC(=O)N3C2)cc1 (stereo not drawn) ?
eIF4E-4G inh: 0; MLLE-PAM2 inh: -25; PERK inhibitor: 1; PABP FP inh: 66; eIF4H inh: 48

Results for CC1CC1C(=O)OCC(=O)Nc1ccc2[nH]c(=O)[nH]c2c1 (stereo not drawn) ?
eIF4E-4G inh: 15; MLLE-PAM2 inh: -13; PERK inhibitor: 1; PABP FP inh: 18*; eIF4H inh: inconclusive

How did C[c-]1[c-](C)[c-](C)[c-](C)[c-]1C.[Fe].c1cc2nccc(N3CCCC3)[c-]2c1 (stereo not drawn) do in these assays?
eIF4E-4G inh: 16; MLLE-PAM2 inh: 64*; PABP FP inh: 129*; eIF4H inh: 104*

Results for CC1=C(C(N)=O)S(=O)(=O)c2ccccc21 ?
eIF4E-4G inh: -1; MLLE-PAM2 inh: 25; PERK inhibitor: 3.1*; PABP FP inh: 24; eIF4H inh: 36

What do the screens show for `CN(C)c1ccc(S(=O)(=O)NCC(=O)N2CCN(S(=O)(=O)c3cccc(F)c3)CC2)cc1[N+](=O)[O-]`?
MLLE-PAM2 inh: 22

Results for COc1ccc(N=C2S/C(=C\c3ccc(OCC(=O)O)cc3)C(=O)N2CCc2c[nH]c3ccccc23)cc1 ?
eIF4E-4G inh: 20; MLLE-PAM2 inh: -11; PERK inhibitor: 1; PABP FP inh: 44*; eIF4H inh: 89

What do the screens show for `CCNC(=O)c1ccc(CSc2ccc(Cl)cc2)cc1`?
eIF4E-4G inh: 36*; MLLE-PAM2 inh: 5; PERK inhibitor: 1; PABP FP inh: -6; eIF4H inh: -4

Results for CN(C)CCOC(=O)c1ccc2c(c1)S(=O)(=O)c1ccccc1C2=O ?
eIF4E-4G inh: 35*; MLLE-PAM2 inh: 10; PERK inhibitor: 1; PABP FP inh: -8; eIF4H inh: -3

What do the screens show for `Cc1cc2nc(-c3cccc(NC(=O)c4ccc(Br)o4)c3)oc2cc1C`?
eIF4E-4G inh: 1; MLLE-PAM2 inh: 4; PERK inhibitor: 0; PABP FP inh: 86*; eIF4H inh: active

What do the screens show for `CCOC(=O)c1c(-c2ccccc2)csc1NC(=O)C1CCCO1` (stereo not drawn)?
eIF4E-4G inh: 5; MLLE-PAM2 inh: 39*; PERK inhibitor: 1; PABP FP inh: 5; eIF4H inh: -2

Results for Cc1cccc(NC(=S)NNC(=O)c2csc3c2CCCC3)c1 ?
eIF4E-4G inh: -4; MLLE-PAM2 inh: 38*; PERK inhibitor: 1; PABP FP inh: 5; eIF4H inh: 18

Results for COc1ccc2c(COC(=O)CC3Sc4ccccc4NC3=O)cc(=O)oc2c1 (stereo not drawn) ?
eIF4E-4G inh: 12; MLLE-PAM2 inh: -30; PERK inhibitor: 0; PABP FP inh: -3; eIF4H inh: 29

How did COC(=O)\C(C(C)=O)=C(/C=C/C=C/N(C)C)N(C)C do in these assays?
eIF4E-4G inh: 2; MLLE-PAM2 inh: 22; PERK inhibitor: -1; PABP FP inh: inconclusive; eIF4H inh: inconclusive

Results for CC(C)(C)N1C(=O)Cc2c1nc(N)c1c(N)nc(N3CCCCC3CO)c(C#N)c21 (stereo not drawn) ?
eIF4E-4G inh: -12; MLLE-PAM2 inh: -7; PERK inhibitor: 0; PABP FP inh: inconclusive; eIF4H inh: inconclusive

How did Nc1cccnc1Sc1cccc(Cl)c1 do in these assays?
eIF4E-4G inh: 7; MLLE-PAM2 inh: 38*; PERK inhibitor: 1; PABP FP inh: 10; eIF4H inh: 14

Results for CN(C(=O)COC(=O)C1(C)CC1(Cl)Cl)c1c(N)n(Cc2ccccc2)c(=O)[nH]c1=O (stereo not drawn) ?
MLLE-PAM2 inh: -30

Results for Cc1ccc(C(=O)N2CCN(S(=O)(=O)c3ccccc3[N+](=O)[O-])CC2)o1 ?
eIF4E-4G inh: 3; MLLE-PAM2 inh: -9; PERK inhibitor: 0; PABP FP inh: -7; eIF4H inh: 51*

Results for CCOC(=O)c1cn(-c2nc(-c3ccc(Cl)cc3)cs2)c2c(F)c(N3CC(C)OC(C)C3)c(F)cc2c1=O (stereo not drawn) ?
eIF4E-4G inh: 2; PERK inhibitor: 3.2*; PABP FP inh: -5; eIF4H inh: -2

What do the screens show for `O=C(NCCCc1ccncc1)C1CCC(=O)N(Cc2ccc(Cl)cc2)C1` (stereo not drawn)?
MLLE-PAM2 inh: 13; PABP FP inh: -4; eIF4H inh: 1

What do the screens show for `CN1C(=O)N(C)c2ccc(C=O)c3cccc1c23`?
eIF4E-4G inh: -6; MLLE-PAM2 inh: 58*; PERK inhibitor: 0; PABP FP inh: -8; eIF4H inh: inconclusive

What do the screens show for `CCn1c2ccccc2c2cc(NC(=O)c3coc(=O)c(Br)c3)ccc21`?
eIF4E-4G inh: 22; MLLE-PAM2 inh: 104; PERK inhibitor: 1; PABP FP inh: 118; eIF4H inh: 105*

How did O=C(Nc1cccnc1)c1cccs1 do in these assays?
eIF4E-4G inh: 22; MLLE-PAM2 inh: 0; PERK inhibitor: 1; PABP FP inh: -8; eIF4H inh: -12

Results for CCOc1ccc(-c2csc(/C(C#N)=C\c3ccc(O)c([N+](=O)[O-])c3)n2)cc1 ?
eIF4E-4G inh: 6; MLLE-PAM2 inh: -25; PERK inhibitor: 0; PABP FP inh: 0; eIF4H inh: 58*

How did COc1ccc(-c2cc(C(=O)Nc3ccccc3N3CCOCC3)c3ccccc3n2)cc1OC do in these assays?
eIF4E-4G inh: 5; MLLE-PAM2 inh: 0; PERK inhibitor: 0; PABP FP inh: -3; eIF4H inh: 0

What do the screens show for `COc1cc(/C=C2/S/C(=N/S(=O)(=O)c3ccccc3)NC2=O)c([N+](=O)[O-])cc1OC`?
eIF4E-4G inh: 2; MLLE-PAM2 inh: 39*; PERK inhibitor: 0; PABP FP inh: 63; eIF4H inh: 22

What do the screens show for `CCC(=O)NCCc1cc2ccc(C)cc2[nH]c1=O`?
eIF4E-4G inh: 2; MLLE-PAM2 inh: -7; PERK inhibitor: 3.3*; PABP FP inh: 2; eIF4H inh: 2

How did COc1cc(OC)c(C2Nc3cccc4cccc(c34)N2)c(OC)c1 do in these assays?
MLLE-PAM2 inh: 19; PABP FP inh: 57*; eIF4H inh: 70*

What do the screens show for `C/C(=N\NC(=O)CSc1nnc(C)s1)c1ccc(Cl)cc1`?
eIF4E-4G inh: 3; MLLE-PAM2 inh: 27; PERK inhibitor: 0; PABP FP inh: 2; eIF4H inh: -7
